target: Ribosomal protein S6 kinase alpha-2 (Homo sapiens) (UniProt Q15349); conditions: at 1 µM
Sequence (Q15349 whole entry): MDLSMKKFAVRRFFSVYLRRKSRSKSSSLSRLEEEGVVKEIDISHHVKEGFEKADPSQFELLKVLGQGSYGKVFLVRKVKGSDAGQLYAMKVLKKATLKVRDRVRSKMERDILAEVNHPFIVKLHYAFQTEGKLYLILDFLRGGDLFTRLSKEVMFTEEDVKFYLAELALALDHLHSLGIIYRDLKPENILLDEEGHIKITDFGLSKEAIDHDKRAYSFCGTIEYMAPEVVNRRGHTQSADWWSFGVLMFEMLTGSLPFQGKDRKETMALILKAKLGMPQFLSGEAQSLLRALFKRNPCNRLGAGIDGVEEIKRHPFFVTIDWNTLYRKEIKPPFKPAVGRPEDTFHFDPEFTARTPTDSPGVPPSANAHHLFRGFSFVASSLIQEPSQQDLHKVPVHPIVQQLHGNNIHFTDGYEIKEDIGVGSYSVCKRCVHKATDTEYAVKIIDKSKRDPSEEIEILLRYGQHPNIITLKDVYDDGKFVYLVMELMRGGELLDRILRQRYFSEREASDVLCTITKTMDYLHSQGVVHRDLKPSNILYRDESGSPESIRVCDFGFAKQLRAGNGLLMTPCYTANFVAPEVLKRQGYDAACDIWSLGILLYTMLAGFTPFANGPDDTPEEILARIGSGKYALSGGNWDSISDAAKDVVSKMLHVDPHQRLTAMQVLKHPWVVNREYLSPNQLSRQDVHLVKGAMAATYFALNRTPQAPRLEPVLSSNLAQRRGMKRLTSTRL

Q: How did the residual activity turn out when `Nc1nccc(-c2c(-c3ccc(F)cc3)ncn2C2CCNCC2)n1` was run?
A: Its residual activity is 83%.

Q: `O=S(=O)(NCCNC/C=C/c1ccc(Br)cc1)c1cccc2cnccc12` was tested. Which residual activity did it give?
A: The residual activity was 70%.

Q: How did the residual activity turn out when `O=C1NC(=O)C(c2cn(CCCn3ccnc3)c3ccccc23)=C1Nc1ccccc1` was run?
A: Its residual activity is 0%.

Q: `NCCNc1ncc(C(N)=O)c(Nc2cccc(C(F)(F)F)c2)n1` was tested. Which residual activity did it give?
A: The residual activity was 82%.

Q: With `O=C1Cc2c([nH]c3ccc([N+](=O)[O-])cc23)-c2ccccc2N1` as the molecule, how does the residual activity read?
A: The residual activity was 38%.

Q: Which residual activity does the source give for `CN([C@@H](Cc1ccc(OS(=O)(=O)c2cccc3cnccc23)cc1)C(=O)N1CCN(c2ccccc2)CC1)S(=O)(=O)c1cccc2cnccc12` here?
A: Its residual activity is 99%.

Q: With `COc1ccc2c(c1)c(C1=C(c3c[nH]c4ccccc34)C(=O)NC1=O)cn2CCCN(C)C` as the molecule, how does the residual activity read?
A: The residual activity was 0%.

Q: For `O=C1Cc2c([nH]c3ccc(Br)cc23)-c2ccccc2N1`, which residual activity is on record?
A: The residual activity was 12%.

Q: For `CCOC(=O)c1c(C)[nH]c(/C=C2\C(=O)Nc3ccccc32)c1C`, which residual activity is on record?
A: Its residual activity is 72%.

Q: For `Cc1cc(C)c(/C=C2\C(=O)Nc3ccccc32)[nH]1`, which residual activity is on record?
A: Its residual activity is 27%.

Q: For `CCN(CC)CCNC(=O)c1c(C)[nH]c(/C=C2\C(=O)Nc3ccc(Cl)cc32)c1C`, which residual activity is on record?
A: Its residual activity is 9%.

Q: For `O=C1NC(=O)C(c2c[nH]c3ccccc23)=C1c1c[nH]c2ccccc12`, which residual activity is on record?
A: Its residual activity is 5%.

Q: Which residual activity does the source give for `CN(C)S(=O)(=O)c1ccc2c(c1)/C(=C/c1cc3c([nH]1)CCCC3)C(=O)N2` here?
A: Its residual activity is 36%.

Q: How did the residual activity turn out when `O=C1NC(=O)C(c2cn(CCCO)c3ncccc23)=C1c1cnccn1` was run?
A: Its residual activity is 63%.

Source: ChEMBL document CHEMBL2218924, “A broad activity screen in support of a chemogenomic map for kinase signalling research and drug discovery” (Biochem J, 2013)
